Structures are written as SMILES. Hit rate of the full screen: of about 330,000 compounds, about 960 (0.29%) were called active. The full list was thinned out, with actives kept by preference. Values without a mark were called inactive.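 Rule for the calls: active = compounds whose signal lies at least 3.5 SD above the mean of all wells on their plate; inactive = the rest.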

The experiment can be described thus: small molecules increasing insulinoma cell replication – ATP luminescence, uHTS, primary screen (AID 2380).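 Note: 0% = DMSO-treated cells in low-serum medium and 100% = 10% serum control.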 The settings on record: MIN6 cells proliferation, ATPlite luminescence, 48 h; at 10 µM; stronger effect = higher value; 100% = growth in 10% serum; cells starved in 0.2% serum.
As to `O=C(NN=Cc1ccc(N2CCOCC2)cc1)c1cc2ccccc2cc1O`, the proliferation was -1.83%. With `CCOC(=O)C1(Cc2ccccc2C)CCCN(C(=O)CCc2c(C)noc2C)C1` (centres undefined), the proliferation is 0.64%. For the compound `Cc1noc(COc2ccccc2OCc2onc(C)c2Cl)c1Cl`, the proliferation is -3.09%. Under `COc1cccc(CNC(=O)C2CCCN(c3ncnc4c3nc3n4CCCCC3)C2)c1` (centres undefined) stands 7.08% (active). Under `c1ccc(C[C@H]2CNCCN2CCC23CC4CC(CC(C4)C2)C3)cc1` stands -8%. Under `Cn1c(=O)c2c(ncn2CC(COCc2ccccc2Cl)OCc2ccccc2Cl)n(C)c1=O` (centres undefined) stands -1.81%; under `Cc1csc(NC(=S)Nc2cccc(Cl)c2)n1`, -2.77%. As for `COc1ccc(-c2nnn(Cc3nc(N)nc(N4CCCCC4)n3)n2)cc1`, the proliferation is 8.76% (active). Under `O=C(/C=C/Nc1ccccc1)c1cnc(-c2ccccc2)s1` stands -1.21%; under `COc1ccc(CNC(=O)C(C)n2nc(C)c3c(C)n(-c4ccccc4)nc3c2=O)c(OC)c1` (centres undefined), 0.39%. Under `CCOC(=O)Nc1sc(C(=O)N(C)C)c(C)c1C(=O)OCC` stands 7.91% (active); under `Cc1cccn2c(=O)c3cc(C(=O)NCCN4CCOCC4)c(=N)n(Cc4cccnc4)c3nc12`, -6.51%; under `CCCCn1c(N)c(N(CC)C(=O)c2ccc(N(C)S(=O)(=O)c3ccc(C)cc3)cc2)c(=O)[nH]c1=O`, -0.39%. The same measure for `Cc1cc(NC(=O)CSCC(=O)NC(C)c2ccccc2)no1` (centres undefined): -3.94%; for `CN(Cc1c(F)cccc1Cl)S(=O)(=O)c1cccs1`: 0%. For the compound `Cc1cc(NC(=O)COn2nnc3ccccc32)no1`, the proliferation was -1.01%. As to `CC1(C)Cc2c(sc(NC(=O)C(=O)NCC3CCCO3)c2C(=O)O)CO1` (centres undefined), the proliferation was -1.4%.

For `COC(=O)c1cc(C(=O)NC(C)C2CC3CCC2C3)cc([N+](=O)[O-])c1` (centres undefined), the proliferation is 0%.

With `Cc1cc(C)c2c(-n3cccc3)c(NC(=O)OCc3ccccc3)sc2n1`, the proliferation is -5.05%. Under `CCCCNC(=O)OCCSCCS(=O)(=O)c1ccc(Cl)cc1` stands -0.91%; under `COc1ccccc1N=Cc1c(O)c2ccccc2oc1=O`, 6.71% (active); under `COc1ccc(Cl)cc1S(=O)(=O)Nc1cccc(C(=O)O)c1`, -0.59%. Under `CCOC(=O)C1=C(C)OC(N)=C(C#N)C1c1cncc(-c2ccc(F)cc2)c1` (centres undefined) stands -3.32%; under `COc1cccc(CNC(=O)CCC2CCCN(C(=O)c3cc(C)[nH]n3)C2)c1` (centres undefined), 0.78%; under `O=S(=O)(Cc1nnnn1-c1ccccc1)c1ccccc1`, -0.06%. The same measure for `CC(=O)OC(C(=O)NC1CCCCC1)c1ccccc1` (centres undefined): 5.32% (active); for `COc1ccc(/C=N/NC(=O)C2CC2)c(OC)c1OC`: 0.51%.

As to `O=C1c2ccccc2S(=O)(=O)c2cc(N3CCN(c4ccccn4)CC3)ccc21`, the proliferation was 12.1% (active). The same measure for `CNc1[nH]ncc1[N+](=O)[O-]`: 3.19%. Under `C=CCOC(=O)C1=C(C)OC(N)=C(C#N)C1c1ccc(F)cc1` (centres undefined) stands -0.46%; under `COc1ccc2c(c1)C(=C(C#N)C#N)C(=O)N2CCc1ccccc1`, -3.84%; under `Cc1cc(C)c(S(=O)(=O)NCC2CCC(C(=O)NCc3ccc4c(c3)OCO4)CC2)c(C)c1` (centres undefined), -1.16%.

Turning to `N#Cc1cccc(CN2CCC(=O)N([C@H](CO)c3ccccc3)CC2)c1`, the proliferation is 14.7% (active).

On to `COc1ccc(NS(=O)(=O)c2ccc(N3CCOCC3)c(NC(=O)c3ccccc3Br)c2)cc1`, for which the proliferation was 5.36%. Under `CCn1c(=O)n(CC)c2cc(N3CCCC3)c(NC(=O)c3ccccc3Br)cc21` stands 13.7% (active); under `CCn1c(SCC(=O)N/N=C/C=C/c2ccccc2[N+](=O)[O-])nnc1-c1ccccc1`, -1.08%; under `O=C(O)c1cccc(S(=O)(=O)N2CC=C(c3ccccc3)CC2)c1`, 0.12%. Regarding `O=C1CCN(Cc2ccccc2)CCN1[C@H](CSc1ccccc1)c1ccccc1`, the proliferation is 2.8%. Consider `O=c1c2ccccc2c(-c2ccc(Br)cc2)nn1Cc1ccccc1`, for which the proliferation is -5.75%. The same measure for `CC(=O)Nc1ccc(NC(=O)C(C)OC(=O)c2ccccc2C(=O)c2ccc(Cl)c([N+](=O)[O-])c2)cc1` (centres undefined): -5.3%; for `COc1ccccc1N=C(C)C1=C(O)COC1=O`: -1.39%. On to `CC1CCN(C(=O)/C(=C\c2ccccc2)NC(=O)c2ccccc2)CC1`, for which the proliferation is 2.17%. The same measure for `COC(=O)c1ccc(C(NC(=O)OCc2ccccc2)/C(C)=C/[C@@H](C)C(=O)NCc2ccc(OC)c(OC)c2)cc1` (some centres undefined): -1.99%; for `Cn1cc(-c2ccccc2)cc(C#N)c1=O`: -2.8%. Under `CCOc1ccc(-n2c(SCC(=O)Nc3cc(C(=O)O)ccc3Cl)nc3ccccc3c2=O)cc1` stands -1.58%; under `Cc1ccccc1CNC(=O)CCC(=O)N1Cc2ccccc2Oc2ncccc21`, 12.5% (active). As to `O=C(CC1CCCCC1)NCc1ccc(F)cc1`, the proliferation was -3.62%.

`COc1cc2c(cc1OC)C(C(=O)NCc1ccco1)C1c3ccccc3CCN1C2=O` (centres undefined): the proliferation is 9.44% (active).

In the case of `Cc1ccc(NC(=O)c2cccs2)cc1S(=O)(=O)N(C)C`, the proliferation was 0.43%. For `C/C(=N/Nc1ccc(Cl)cc1)c1cnnc(-c2ccccc2)n1`, the proliferation is -3.11%.

For the compound `CC(N)C12CC3CC(CC(O)(C3)C1)C2` (centres undefined), the proliferation is -0.37%. Under `CCOC(=O)c1c(NC(=O)CCl)sc(C(=O)N(CC)CC)c1C` stands -3.42%. Under `COc1ccc(/C=C2\CCCC3C2=NN(C(=O)c2scnc2C)C3c2ccc(OC)cc2)cc1` (centres undefined) stands -5.85%; under `Cc1ccc(OCC(=O)NNC(=S)NCc2ccccc2)cc1`, 1.61%; under `CN1CCN(C2Cc3ccc(Cl)cc3Sc3ccc(F)cc32)CC1` (centres undefined), -4.32%.

Regarding `CCOC(=O)N1CCN(C(=O)c2ccc3nc4cc(Cl)ccc4c(=O)n3c2)CC1`, the proliferation was -2.76%. Under `COc1ccccc1OCc1ccc(C(=O)NC(C)c2ccccc2)o1` (centres undefined) stands 0.18%; under `COc1ccc(OC)c(NC(=O)CC(Cc2ccccc2OC)C(=O)O)c1` (centres undefined), -2.33%. Take `C/C(=N\NC(=O)c1ccccc1C)c1ccc(N2CCOCC2)cc1`: the proliferation was 5.16% (active). The same measure for `Cc1ccc(S(=O)(=O)N2CCN(C)CC2)cc1C(=O)NC1CCCCC1`: -0.96%.

Turning to `CO/N=C/CC(=O)c1ccc(OC)cc1`, the proliferation is -1.22%. Under `Cc1cc(NC(=O)c2ccco2)c(=O)n(Cc2c(F)cccc2Cl)c1` stands 6.29% (active); under `C[n+]1cc(-c2ccccc2)oc1-c1ccccc1`, -1.56%; under `O=C1NC(c2ccc(-c3ccccc3[N+](=O)[O-])o2)C(C(=O)c2ccc(Cl)cc2)C(O)(C(F)(F)F)N1` (centres undefined), -2.76%. Under `O=C(Cc1c(F)cccc1Cl)N1CCN(C(=O)c2ccco2)CC1` stands -0.41%; under `Cc1cc(=O)oc2cc(OCC3CC(c4ccccc4Cl)=NO3)ccc12` (centres undefined), -5.28%; under `CC(C)(C)C(=O)c1cnc(Nc2ccccc2)s1`, -3.47%.

Consider `CC(C)C(=O)Nc1c2c(nn1-c1ccccc1)CSC2`, for which the proliferation is 0.9%. As for `CC1(C)SC2c3ccccc3C(=O)N2[C@@H]1C(=O)NCc1ccco1` (some centres undefined), the proliferation was 0.14%.

As for `O=C(Nc1cccn(Cc2c(Cl)cccc2Cl)c1=O)c1ccc(Cl)cc1`, the proliferation was 0.88%.

Turning to `O=S(=O)(NCc1ccc(Cl)cc1Cl)c1cccs1`, the proliferation is -2.31%. On to `C=CCn1c(=O)c(C(=O)NCc2ccc3c(c2)OCO3)c(O)c2ccccc21`, for which the proliferation is -5.37%. Under `COc1cccc(N=c2oc3c(C)ncc(CO)c3cc2C(N)=O)c1` stands -0.09%; under `CC1Cn2c(nnc2-c2cccs2)S1` (centres undefined), -1.85%; under `Cc1c(C(=O)NCCN(C)C)oc2ccc(S(=O)(=O)N3CCCC3)cc12`, 0%. Consider `Cc1ccc(-n2c(SCC(=O)N/N=C/C=C/c3ccccc3[N+](=O)[O-])nc3ccccc3c2=O)cc1`, for which the proliferation was -2.84%. The same measure for `COc1ccc(CN2CCNC(=O)C2CC(=O)NCc2cn[nH]c2-c2ccccc2)c(F)c1` (centres undefined): 0.21%.

`COC(=O)C(C(=O)Nc1cccc(C)n1)C1CCCCCC1` (centres undefined): the proliferation was 0%. Under `COC(=O)Cn1nc(-c2ccccc2)c2cc(Cl)ccc21` stands -1.48%. Under `Cc1ccc2c(c1)N(C(=O)CCC(=O)NCc1cccnc1)CCO2` stands 1.08%; under `COc1cc(N=Cc2c(O)c3ccccc3oc2=O)c(OC)cc1Cl`, 0.34%; under `NC(=O)c1nsc(C(=O)N(CCCN2CCOCC2)C(C(=O)NC2CCCCC2)c2ccc(Cl)cc2)c1N` (centres undefined), 0%. The same measure for `O=S(=O)(NCCOc1cccc2cccnc12)c1ccc(F)cc1`: 5.56% (active); for `N#Cc1cccc(CN2CCC(=O)N(CCO)CC2)c1`: -4.43%; for `Cc1ccc(OCC(=O)Nc2ccc(NC(=O)c3cccs3)cc2)c(C)c1`: 0%. Regarding `COC(C(=O)NCc1ccccc1C)c1ccccc1` (centres undefined), the proliferation was -1.34%. Under `COCCN(C(=O)CCC(=O)Nc1nccs1)C(C(=O)NC(C)(C)C)c1ccc(Cl)cc1` (centres undefined) stands 5.62%; under `CCC1(CC)NC(=O)N(CC(=O)OCC(=O)Nc2ccc(C(F)(F)F)cc2)C1=O`, -0.99%.

Consider `CC(C)(C)N(Cc1ccccc1)C(=O)c1ccncc1`, for which the proliferation was -4.48%.

Source of the values: PubChem BioAssay AID2380 (Sanford-Burnham Center for Chemical Genomics, 2010).
